Screens from PubChem.
This is a sample that favours compounds with a hit; in the whole collection about 11% have one here.
OTUD3 block = inhibitors of human OTUD3 deubiquitinase | Q5T2D3 | purified OTUD3, Ub-rhodamine fluorescence, 2 h | inhibition, % at 25 µM | 47,000 tested, 0.7% active
Target sequence (Q5T2D3 whole entry, looked up): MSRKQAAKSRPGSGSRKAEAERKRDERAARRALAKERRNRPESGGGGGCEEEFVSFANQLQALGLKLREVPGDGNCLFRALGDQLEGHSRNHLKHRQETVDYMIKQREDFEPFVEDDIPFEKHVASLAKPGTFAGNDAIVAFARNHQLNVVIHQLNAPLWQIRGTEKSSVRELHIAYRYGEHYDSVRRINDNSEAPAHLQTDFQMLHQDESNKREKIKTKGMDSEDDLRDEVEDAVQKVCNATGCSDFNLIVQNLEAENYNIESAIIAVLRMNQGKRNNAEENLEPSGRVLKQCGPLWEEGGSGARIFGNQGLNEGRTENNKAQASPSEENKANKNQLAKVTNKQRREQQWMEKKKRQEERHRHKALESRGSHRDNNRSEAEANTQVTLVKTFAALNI
USP30 block = inhibitors of human USP30 deubiquitinase | purified USP30, Ub-rhodamine cleavage fluorescence | inhibition, % at 25 µM | 47,000 tested, 5.3% active | Q70CQ3
USP17 block = human USP17-like deubiquitinase inhibition. purified USP17, Ub-rhodamine cleavage fluorescence, 3 h. inhibition, % at 50 µM. 47,000 tested, 6.5% active
USP28 inh = human USP28 deubiquitinase inhibition; Q96RU2; purified USP28, Ub-rhodamine cleavage fluorescence, 30 min; inhibition, % at 25 µM; 47,000 tested, 3% active; AID 1645857
* marks the source's active call; other numbers are inactive results; . = no result shown. Rule as the data show it: active = inhibition above about 30%; inactive = the rest.

SMILES	OTUD3 block	USP30 block	USP17 block	USP28 inh
Cc1cc(C)cc(Nc2nc3ccncc3n(Cc3ccccc3)c2=O)c1	-2.8	16.9	23.0	-10.6
COc1cccc(C2CCNc3ccccc3N2)c1 (stereo not drawn)	-22.3	-133.9	36.0*	-23.0
O=C1[C@H]2Cc3c([nH]c4ccccc34)C(c3cccc([N+](=O)[O-])c3)N2C(=O)CN1Cc1ccco1 (stereo partly drawn)	0.3	-2.8	40.1*	1.3
O=C(Nc1ccc2c(c1)OCCCO2)c1cc(=O)[nH]c2ccccc12	-0.7	.	46.1*	.
Cc1cc(=O)oc2cc(OCC(=O)Nc3cc(Cl)ccc3N3CCOCC3)ccc12	13.4	50.3*	41.7*	15.5
O=C(Cn1cccc1-c1nnc(C2CC2)o1)Nc1cccc(F)c1	-3.1	-8.2	32.3*	-0.5
O=C(NCc1ccccn1)c1ccc(-c2ccc(N3CCSCC3)nc2)cc1	9.2	82.3*	59.6*	32.7*
O=C(Cc1cc(-c2ccc(F)cc2)on1)NCc1ccc(Cl)cc1	-1.5	-4.3	-0.1	-5.8
Cc1noc(Cn2c(=O)c3ccccc3n(CC(=O)Nc3cccc(Cl)c3)c2=O)n1	0.2	.	4.3	.
CC1=CC[C@]2(C)C[C@@H](O)[C@](O)(C(C)C)C2CC1 (stereo partly drawn)	-5.7	32.3*	0.5	1.4
Cc1cc(O)cc2oc3cc(O)cc(O)c3c(=O)c12	8.1	-8.2	-52.8	12.9
COc1ccc(-n2c(/C=C/c3cccc4ccccc34)nc3ccccc3c2=O)cc1	4.6	8.8	-9.1	2.9
O=C(NC1CCCC1)c1cn(Cc2ccccc2)nc1-c1cccnc1	9.6	37.9*	7.8	11.5
O=C(NCc1ccco1)c1ccc2c(c1)N(Cc1cccc(F)c1)C(=O)c1ccccc1S2	12.0	-39.7	58.3*	6.0
CC(C)(C)N=C1Nc2ncccc2NC12CCN(C(=O)Nc1ccccc1C(F)(F)F)C2 (stereo not drawn)	-13.6	-97.5	-16.2	-26.4
O=C(COC(=O)c1ccc2ncsc2c1)Nc1ccc(F)c(F)c1	0.0	12.4	4.4	26.9
O=S(=O)(Nc1ccccc1Cl)c1ccc(N2CCCCS2(=O)=O)cc1	1.0	6.4	-3.2	-3.2
Fc1ccc(Cc2nnc(-c3cnc4onc(C5CCCC5)c4c3)o2)cc1	21.3	19.7	8.2	19.1
N#Cc1ccc(C2C=C(C(=O)O)NC(=O)N2)cc1 (stereo not drawn)	-6.1	-14.6	-13.1	-5.7
O=C(C1CCC1)N1C[C@H]2C[C@H]3[C@](C1)(CN(Cc1cccc(Cl)c1)S3(=O)=O)O2	7.7	17.9	4.2	11.3
C[C@@H]1C(=O)OC2[C@H](O)C34[C@H]5C[C@@H](C(C)(C)C)C36[C@@H](OC(=O)[C@@H]6O)O[C@@]4(C(=O)O5)[C@]21O (stereo partly drawn)	5.9	19.3	7.9	6.4
COc1ccc2cc(C(C)C(=O)NCc3ccccc3)ccc2c1 (stereo not drawn)	14.0	41.7*	12.4	28.3
COc1ccccc1-c1nc(-c2cn(-c3ccccc3)nn2)no1	11.8	26.0	14.9	16.6
COc1ccc(-c2nc(-c3nnn(Cc4cccc(F)c4)c3C)no2)cc1OC	5.4	4.5	7.3	20.7
CC1CCC(NC(=O)C2(C)Cc3ccccc3C(=O)N2C2CCCCC2)CC1 (stereo not drawn)	17.3	30.2*	13.9	9.2
SMILES	OTUD3 block	USP30 block	USP17 block	USP28 inh
Cc1cccc(C(=O)Nc2ccc(Sc3ccccc3Cl)cc2)c1	7.5	21.1	13.4	10.6
CCOc1ccc2c(c1)c(=O)c(C(=O)c1ccc(C)cc1)cn2CC(=O)Nc1ccc(OC)cc1	-6.5	-3.9	56.0*	4.1
N#Cc1ccc(NC(=O)COC(=O)c2ccccc2Nc2ccccc2)cc1	3.9	5.5	34.1*	27.4
COc1ccc(-c2nnn(CC(=O)Nc3ccccc3)n2)cc1	7.8	45.9*	48.8*	39.3*
Cc1nn(C)c(NC(=O)Nc2ccccc2F)c1C1=CCCCC1	6.0	34.1*	24.2	5.0
O=C(C1CCOCC1)N1CCCCCC1C1CCN(c2cnc3ccccc3n2)CC1 (stereo not drawn)	-3.0	-13.1	-16.6	-11.8
O=C(/C=C/c1ccco1)Nc1nc2c(s1)COCC2	-40.8	-230.5	-46.8	-16.5
COC(=O)c1ccc(NC(=O)CCc2nnc3ccc(N4CCOCC4)nn23)cc1	12.5	29.7	30.8*	13.4
COc1ccc(-c2cc(N3CCC(NC(=O)c4ccccc4)C3)n[nH]2)cc1 (stereo not drawn)	0.7	0.4	55.9*	-8.5
COc1ccccc1OCC(=O)Nc1ccc(S(=O)(=O)Nc2cc(C)cc(C)c2)cc1	-7.9	5.2	-5.1	0.4
O=C(NCc1ccnc(C2CCCOC2)n1)c1n[nH]c2c1CCCC2 (stereo not drawn)	2.2	7.0	-3.9	9.9
COc1ccc(CCNC(=O)c2cnc3c(-c4cccc(C)c4)c(C)nn3c2C)cc1OC	-4.1	-16.7	0.3	39.0*
Cn1cc(C2=CCN(S(=O)(=O)c3cccc(C#N)c3)CC2)c2cccnc21	-6.5	-17.1	-6.9	-8.9
C[C@@H]1CC[C@]2(C(=O)O)CC[C@]3(C)C(=CCC4[C@@]5(C)CC[C@H](O)C(C)(C)C5CC[C@]43C)C2[C@H]1C (stereo partly drawn)	5.4	34.7*	4.2	8.5
COc1ccccc1CC(=O)Nc1ccc2c(c1)CCC(=O)N2	-13.3	-43.8	7.8	-9.3
COc1cc(OC)cc(C(=O)NCc2[nH]nc3ccccc23)c1	11.6	18.7	9.1	31.2*
COc1ccccc1CNC(=O)c1ccccc1OCc1ccccc1Cl	30.4*	32.2*	23.7	28.8
O=C(Cn1c(=O)c2sccc2n(Cc2ccc([N+](=O)[O-])cc2)c1=O)NCCc1ccccc1	24.4	50.1*	26.4	16.2
Cc1c(C(=O)Nc2cccc(C(F)(F)F)c2)cnn1-c1ccccn1	-6.8	24.3	55.2*	13.7
O=C1CCSc2ccccc2N1Cc1ccc([N+](=O)[O-])cc1	14.0	33.4*	0.9	29.2
COc1ccc(-c2cc(N3CCC(NC(=O)c4ccccn4)C3)n[nH]2)cc1 (stereo not drawn)	9.8	18.5	4.0	6.7
Cc1cc(N2CCN(c3ncccn3)CC2)nc2ccc(NC(=O)c3cccnc3)cc12	3.8	16.4	34.7*	20.8
CN1C(=O)OC[C@@H]2CCN(C(=O)c3cnc4ccccc4n3)C[C@H]21	1.2	0.0	-1.0	-0.5
Cc1ccc(C)c(N(CC(=O)Nc2ccc3c(c2)OCCO3)S(=O)(=O)c2ccccc2)c1	17.6	30.4*	10.0	20.4
O=C(NCCc1ccc(F)cc1)c1cc2c([nH]c1=O)CCCC2	-2.5	-0.8	41.8*	-12.0
Cc1c(Cl)cccc1NS(=O)(=O)c1ccc(NC(=O)Nc2ccccc2)cc1	11.5	33.7*	39.4*	3.6
Cc1nc2cccnc2n1C1CCN(C(=O)c2cc3cc(Cl)ccc3[nH]2)C1 (stereo not drawn)	-4.3	53.8*	31.4*	41.5*
CCOc1ccc2c(c1)c(=O)c(C(=O)c1ccc(F)cc1)cn2CC(=O)Nc1ccccc1	-1.3	0.0	4.1	-1.4
Cc1cc(C)n(-c2nc3ccccc3nc2NCCc2ccc(Cl)cc2)n1	2.0	-11.7	-9.6	-2.0
COC(=O)c1cc(NC(=O)/C=C/c2ccc(Cl)cc2)ccc1N1CCOCC1	-15.6	-15.4	-4.4	49.9*
